Results on 24 compounds are retold here after PubChem BioAssay AID493152 (Sanford-Burnham Center for Chemical Genomics, 2011).

The term inhibition denotes the change of the read-out against control, counted positive when it falls.

Molecules are shown by their SMILES. This is one part of the list. A number with no mark means an inactive call. The source made the active and inactive calls.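 How the source made its calls: active means inhibition reaching a set limit in any replicate at 20 µM, the limit being 80% of the first screen's; inactive means the rest.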

Sequence of DNA dC->dU-editing enzyme APOBEC-3G (Homo sapiens) (Q9HC16 whole entry, looked up): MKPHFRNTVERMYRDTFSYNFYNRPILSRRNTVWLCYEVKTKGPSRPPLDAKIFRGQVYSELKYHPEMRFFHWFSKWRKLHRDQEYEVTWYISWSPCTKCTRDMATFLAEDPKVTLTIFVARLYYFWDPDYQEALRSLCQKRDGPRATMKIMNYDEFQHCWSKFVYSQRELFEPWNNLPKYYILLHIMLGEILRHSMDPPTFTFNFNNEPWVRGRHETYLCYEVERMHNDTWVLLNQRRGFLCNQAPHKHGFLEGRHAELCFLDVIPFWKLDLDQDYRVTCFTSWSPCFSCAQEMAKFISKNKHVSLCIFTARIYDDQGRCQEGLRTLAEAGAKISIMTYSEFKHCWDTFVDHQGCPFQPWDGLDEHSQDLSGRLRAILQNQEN

The test has as its target DNA dC->dU-editing enzyme APOBEC-3G (Homo sapiens) (UniProt Q9HC16). Description: human A3G ssDNA deamination inhibition, hit confirmation – biochemical, fluorescence, single-stranded DNA substrate, single concentration (AID 493152). The note with it: recombinant A3G ssDNA deaminase, UDG/FAM-TAMRA fluorescence; at 20 µM; active compounds read high.
`COc1ccc(OCc2n[nH]c(=S)n2N)cc1`: the inhibition was 56.2% (active). For `Cn1c2ccccc2c(=O)c2c(=O)n(Cc3ccco3)c(COc3ccccc3)nc21`, the inhibition is 22%.

With `Cc1cccc(-n2c(N)c(C(=O)N3CCN(C)CC3)sc2=S)c1`, the inhibition is 77.7% (active). Consider `Cc1nc2scc(-c3cccs3)c2c(=O)n1N`, for which the inhibition is 0.32%. Regarding `O=C1C=CC(=O)N1c1ccc(N2CCCCC2)cc1`, the inhibition is 91% (active). Regarding `Cc1nc([N+](=O)[O-])nn1C12CC3CC(CC(Br)(C3)C1)C2`, the inhibition is 50.8% (active). As to `Cc1cc(-c2n[nH]c(=S)n2/N=C/c2ccco2)n[nH]1`, the inhibition was 58.5% (active). To `COC(=O)c1cccc(-n2[nH]nnc2=S)c1` belongs -14.5%. The result for `COc1ccccc1-n1c(-c2cc(-c3ccco3)[nH]n2)n[nH]c1=S` reads 50.2% (active); that for `S=c1[nH]nc2c3c4c(sc3ncn12)CCCC4`, 80% (active).

In the case of `CCOc1ccc(NC(=O)c2ccc(NC(=O)COC(=O)c3ccc(NC(=O)CC#N)cc3)cc2)cc1`, the inhibition is 51.5% (active).

In the case of `CCOC(=O)c1sc(=S)n2c1[nH]c(=O)c1ccc(C(=O)OC)cc12`, the inhibition is 7.15%. The result for `CC(=O)N1CC[n+]2c(-c3ccc([N+](=O)[O-])cc3)csc21` reads 50.5% (active); that for `S=c1[nH]nc(-c2ccc(Cl)cc2)n1CC1CCCO1` (centres undefined), 55.9% (active). To `Cc1ccc(S(=O)(=O)N(C)CC(=O)NCCc2c[nH]c3ccccc23)cc1` belongs 4.16%. With `COc1ccc(OCc2nnc3n2N=C(c2ccccc2)C(CC(=O)O)S3)cc1` (centres undefined), the inhibition is 27.3% (active). For `CCOc1ccc(NC(=O)Nc2cc(C)on2)cc1`, the inhibition is 0.05%. `S=c1[nH]nc(Nc2ccccc2)s1`: the inhibition was 68.3% (active). `S=c1[nH]nc(-c2cc(-c3ccccc3)n[nH]2)n1/N=C/c1c2ccccc2cc2ccccc12`: the inhibition is 8.05%. On to `CC1=C/C(=N\OS(=O)(=O)c2ccccc2)C=CC1=O`, for which the inhibition was 63.8% (active).

As for `S=c1[nH]nc(NCCc2ccccc2)s1`, the inhibition is 81.5% (active).

In the case of `S=c1[nH]ccn1-c1ccc(Cl)cc1`, the inhibition is 74% (active). For the compound `COc1ccc2[nH]c(=S)cc(C)c2c1`, the inhibition is 74.7% (active).

As to `S=c1[nH]nc(-c2ccncc2)n1/N=C/c1ccccc1Cl`, the inhibition is 95.7% (active).
